Results: ChEMBL document CHEMBL1961873, “Compounds: GSK PKIS; Assays: Nanosyn kinase panel” (2012)

Key:
[1] = molecular target: Tyrosine-protein kinase SYK (Homo sapiens) (UniProt P43405); conditions: at 1 µM
[2] = molecular target: T1, Tyrosine-protein kinase Tec (Homo sapiens) (UniProt P42680); conditions: at 0.1 µM
T1 sequence (whole entry): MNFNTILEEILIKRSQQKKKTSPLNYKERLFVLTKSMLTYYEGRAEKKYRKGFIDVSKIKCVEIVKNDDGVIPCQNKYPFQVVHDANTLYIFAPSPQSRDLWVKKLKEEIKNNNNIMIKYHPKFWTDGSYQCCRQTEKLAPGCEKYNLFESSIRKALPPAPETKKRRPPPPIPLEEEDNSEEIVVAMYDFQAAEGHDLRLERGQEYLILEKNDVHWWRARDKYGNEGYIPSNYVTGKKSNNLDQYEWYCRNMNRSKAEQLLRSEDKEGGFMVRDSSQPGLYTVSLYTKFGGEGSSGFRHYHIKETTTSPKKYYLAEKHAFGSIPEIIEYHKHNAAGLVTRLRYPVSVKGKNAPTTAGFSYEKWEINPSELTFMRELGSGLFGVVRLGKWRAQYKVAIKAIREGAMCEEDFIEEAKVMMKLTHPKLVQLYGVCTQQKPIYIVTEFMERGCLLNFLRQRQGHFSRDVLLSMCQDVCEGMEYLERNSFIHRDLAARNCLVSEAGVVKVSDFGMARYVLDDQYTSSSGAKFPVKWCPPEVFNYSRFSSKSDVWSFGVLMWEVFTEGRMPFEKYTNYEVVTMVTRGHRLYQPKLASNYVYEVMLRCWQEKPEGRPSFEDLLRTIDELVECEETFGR

[3] = molecular target: T1, Tyrosine-protein kinase Tec (Homo sapiens); conditions: at 1 µM
[4] = molecular target: Angiopoietin-1 receptor (Homo sapiens) (UniProt Q02763); conditions: at 0.1 µM
Chain of Angiopoietin-1 receptor (Homo sapiens) (Q02763 whole entry): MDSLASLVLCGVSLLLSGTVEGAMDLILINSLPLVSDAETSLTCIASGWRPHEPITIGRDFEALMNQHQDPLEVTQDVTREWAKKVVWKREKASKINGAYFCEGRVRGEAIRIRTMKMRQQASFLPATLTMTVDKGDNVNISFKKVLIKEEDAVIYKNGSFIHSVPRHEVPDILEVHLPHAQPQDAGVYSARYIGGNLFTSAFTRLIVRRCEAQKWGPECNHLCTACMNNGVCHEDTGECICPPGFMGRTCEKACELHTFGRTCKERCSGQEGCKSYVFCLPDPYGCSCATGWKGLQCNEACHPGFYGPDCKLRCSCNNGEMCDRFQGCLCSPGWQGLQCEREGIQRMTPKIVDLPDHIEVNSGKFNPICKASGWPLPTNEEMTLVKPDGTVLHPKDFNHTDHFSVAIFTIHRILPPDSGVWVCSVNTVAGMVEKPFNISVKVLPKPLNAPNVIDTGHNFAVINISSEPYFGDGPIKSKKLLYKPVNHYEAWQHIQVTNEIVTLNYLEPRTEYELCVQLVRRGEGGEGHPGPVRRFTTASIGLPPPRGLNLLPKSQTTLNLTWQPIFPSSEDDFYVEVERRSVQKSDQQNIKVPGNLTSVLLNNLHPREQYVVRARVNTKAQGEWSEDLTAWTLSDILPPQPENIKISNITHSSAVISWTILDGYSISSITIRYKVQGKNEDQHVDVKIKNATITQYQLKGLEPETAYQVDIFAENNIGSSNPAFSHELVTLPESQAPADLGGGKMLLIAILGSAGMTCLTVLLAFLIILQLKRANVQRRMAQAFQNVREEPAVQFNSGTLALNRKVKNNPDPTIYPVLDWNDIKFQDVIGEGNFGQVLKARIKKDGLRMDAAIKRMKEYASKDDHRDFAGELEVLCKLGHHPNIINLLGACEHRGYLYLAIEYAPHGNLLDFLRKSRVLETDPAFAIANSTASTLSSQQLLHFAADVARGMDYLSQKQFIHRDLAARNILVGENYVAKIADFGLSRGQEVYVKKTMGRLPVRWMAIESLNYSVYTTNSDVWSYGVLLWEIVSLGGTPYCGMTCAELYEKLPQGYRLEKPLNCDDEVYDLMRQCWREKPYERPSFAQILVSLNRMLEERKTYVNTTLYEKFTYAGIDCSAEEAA

[5] = molecular target: Angiopoietin-1 receptor (Homo sapiens) (UniProt Q02763); conditions: at 1 µM
[6] = molecular target: T2, Non-receptor tyrosine-protein kinase TNK1 (Homo sapiens) (UniProt Q13470); conditions: at 0.1 µM
T2 sequence (whole entry): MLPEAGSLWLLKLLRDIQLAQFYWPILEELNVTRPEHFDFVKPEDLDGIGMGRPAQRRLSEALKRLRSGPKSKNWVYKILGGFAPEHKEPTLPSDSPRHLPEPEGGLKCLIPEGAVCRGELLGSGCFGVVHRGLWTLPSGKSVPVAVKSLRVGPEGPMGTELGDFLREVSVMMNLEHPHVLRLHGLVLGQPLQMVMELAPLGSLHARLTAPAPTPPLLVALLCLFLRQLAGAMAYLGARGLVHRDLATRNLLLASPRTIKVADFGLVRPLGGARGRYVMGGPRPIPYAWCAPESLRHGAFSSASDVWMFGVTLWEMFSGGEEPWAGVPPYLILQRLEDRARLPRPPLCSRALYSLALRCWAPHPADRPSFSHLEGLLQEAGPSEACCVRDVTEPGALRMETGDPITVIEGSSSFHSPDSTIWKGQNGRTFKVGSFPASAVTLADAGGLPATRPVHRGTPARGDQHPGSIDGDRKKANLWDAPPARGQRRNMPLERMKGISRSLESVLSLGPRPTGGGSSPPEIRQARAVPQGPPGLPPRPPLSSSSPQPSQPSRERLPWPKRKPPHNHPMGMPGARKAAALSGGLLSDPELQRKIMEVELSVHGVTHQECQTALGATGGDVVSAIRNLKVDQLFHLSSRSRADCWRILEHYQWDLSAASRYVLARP

[7] = molecular target: T2, Non-receptor tyrosine-protein kinase TNK1 (Homo sapiens); conditions: at 1 µM
[8] = molecular target: Activated CDC42 kinase 1 (Homo sapiens) (UniProt Q07912); conditions: at 0.1 µM
Chain of Activated CDC42 kinase 1 (Homo sapiens) (Q07912 whole entry, looked up): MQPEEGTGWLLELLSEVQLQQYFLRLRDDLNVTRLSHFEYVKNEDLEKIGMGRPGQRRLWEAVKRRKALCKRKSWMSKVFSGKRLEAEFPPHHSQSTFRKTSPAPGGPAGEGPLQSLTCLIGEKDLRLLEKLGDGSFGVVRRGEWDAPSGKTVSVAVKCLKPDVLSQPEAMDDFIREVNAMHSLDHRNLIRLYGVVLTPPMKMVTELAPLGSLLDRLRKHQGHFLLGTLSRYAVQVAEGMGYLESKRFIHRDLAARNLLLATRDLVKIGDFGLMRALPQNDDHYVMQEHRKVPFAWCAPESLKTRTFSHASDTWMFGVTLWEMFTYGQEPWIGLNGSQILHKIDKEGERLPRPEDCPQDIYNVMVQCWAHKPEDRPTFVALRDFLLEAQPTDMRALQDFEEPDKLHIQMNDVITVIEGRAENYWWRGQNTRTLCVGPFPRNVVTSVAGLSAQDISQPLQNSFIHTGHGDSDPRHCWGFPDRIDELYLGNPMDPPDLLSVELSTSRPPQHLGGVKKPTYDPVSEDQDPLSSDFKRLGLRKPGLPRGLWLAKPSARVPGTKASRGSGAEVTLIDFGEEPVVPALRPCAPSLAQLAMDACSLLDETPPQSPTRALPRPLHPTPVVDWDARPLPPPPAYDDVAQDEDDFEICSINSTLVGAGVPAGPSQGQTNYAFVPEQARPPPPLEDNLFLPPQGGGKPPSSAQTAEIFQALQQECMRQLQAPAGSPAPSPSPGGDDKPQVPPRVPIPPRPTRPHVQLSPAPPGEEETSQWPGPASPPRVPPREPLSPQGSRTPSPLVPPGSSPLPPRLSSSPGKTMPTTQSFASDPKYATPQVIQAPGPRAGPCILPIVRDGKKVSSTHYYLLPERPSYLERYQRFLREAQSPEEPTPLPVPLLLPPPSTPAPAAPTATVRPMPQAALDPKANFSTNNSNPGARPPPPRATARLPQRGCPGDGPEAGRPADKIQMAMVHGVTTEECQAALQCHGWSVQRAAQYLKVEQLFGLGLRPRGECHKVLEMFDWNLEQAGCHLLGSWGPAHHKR

[9] = molecular target: Activated CDC42 kinase 1 (Homo sapiens) (UniProt Q07912); conditions: at 1 µM
[10] = molecular target: High affinity nerve growth factor receptor (Homo sapiens) (UniProt P04629); conditions: at 0.1 µM;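 note: each value is a mean of replicate percent inhibition readings against TRKA kinase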
Chain of High affinity nerve growth factor receptor (Homo sapiens) (P04629 33-796 limits assumed): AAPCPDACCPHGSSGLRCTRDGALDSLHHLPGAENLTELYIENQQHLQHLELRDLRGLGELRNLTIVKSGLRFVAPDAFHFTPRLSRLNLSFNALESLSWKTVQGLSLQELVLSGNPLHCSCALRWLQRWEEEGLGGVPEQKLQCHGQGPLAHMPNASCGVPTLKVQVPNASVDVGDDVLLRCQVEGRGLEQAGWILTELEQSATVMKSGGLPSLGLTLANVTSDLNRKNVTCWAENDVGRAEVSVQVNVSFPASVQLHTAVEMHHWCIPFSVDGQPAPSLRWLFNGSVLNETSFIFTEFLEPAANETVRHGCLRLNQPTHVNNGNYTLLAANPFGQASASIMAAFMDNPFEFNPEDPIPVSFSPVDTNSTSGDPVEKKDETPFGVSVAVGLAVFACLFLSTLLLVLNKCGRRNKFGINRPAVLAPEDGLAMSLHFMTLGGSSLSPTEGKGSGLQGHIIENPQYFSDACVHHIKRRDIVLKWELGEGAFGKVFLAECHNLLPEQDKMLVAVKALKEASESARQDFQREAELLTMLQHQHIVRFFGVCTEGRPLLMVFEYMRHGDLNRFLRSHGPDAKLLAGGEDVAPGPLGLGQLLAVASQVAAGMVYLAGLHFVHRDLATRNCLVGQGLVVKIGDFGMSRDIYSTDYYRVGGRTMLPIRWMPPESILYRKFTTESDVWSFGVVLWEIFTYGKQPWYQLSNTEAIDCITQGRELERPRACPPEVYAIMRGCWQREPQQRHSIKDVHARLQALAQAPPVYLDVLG

Compound | inhibition [1] [%] | inhibition [2] [%] | inhibition [3] [%] | inhibition [4] [%] | inhibition [5] [%] | inhibition [6] [%] | inhibition [7] [%] | inhibition [8] [%] | inhibition [9] [%] | inhibition [10] [%]
CC(C)(CO)CNC(=O)c1ccc2c(c1)/C(=N/Nc1ccc(S(N)(=O)=O)cc1)C(=O)N2 | -2.05 | 0.59 | 5.32 | -0.74 | 0.79 | 0.66 | 10.3 | -0.56 | 0.03 | 1.4
COc1cccc(-n2ncc3c(N/N=C/c4ccc(F)cc4)ncnc32)c1 | -3.59 | 5 | 9.02 | 2.18 | 5.99 | 5.45 | 12.4 | 1.52 | 3.5 | 4.72
N#Cc1c(NC(=O)CN2CCOCC2)sc2c1CCCC2 | -1.53 | 3.74 | 7.22 | 2.61 | 4.26 | 3.32 | 8.64 | 1.58 | 3.21 | 3.46
CN1CCC(n2cnc(-c3ccc(F)cc3)c2-c2ccnc(N)n2)CC1 | -1.2 | 3.52 | 5.01 | 3.13 | 2.56 | 1.5 | 8.96 | 0.57 | 1.23 | 0.03
O=C(O[C@H]1CN[C@H](C#Cc2cc3ncnc(Nc4ccc(Cc5ccccc5)cc4)c3s2)C1)N1CCOCC1 | -3.86 | -0.07 | 4.05 | -0.43 | 2.3 | 0.66 | 5.45 | 0.74 | 0.96 | 1.4
COc1ccc(-c2cc3c(N)ncnc3o2)cc1 | -0.57 | -1.03 | 3.07 | 2.49 | 2.73 | -0.85 | 6.1 | -0.17 | 1.96 | -0.83
O=C(Nc1n[nH]c2cc(-c3ccc(F)cc3)ccc12)C1CC1 | 1.05 | 3.06 | 4.11 | 1.89 | 6.64 | 0.9 | 5.38 | 0.53 | 1.19 | 4.77
CC(C)COC(=O)c1ccc2c(c1)/C(=C/Nc1ccc(S(N)(=O)=O)cc1)C(=O)N2 | -2.67 | 0.3 | 6.56 | 0.75 | 7.91 | -3.82 | 5.07 | -0.91 | 0.01 | 2.03
CCN(CC)S(=O)(=O)c1ccc(OC)c(Nc2ncc(-c3ccccc3)o2)c1 | -0.04 | 2.99 | 11.9 | 4.38 | 14 | 15.6 | 72.1 | -0.01 | 1.62 | 4.25
CCOc1ccc2c(-c3ccnc(Nc4cccc(C(F)(F)F)c4)n3)cnn2n1 | -6.38 | -0.08 | 4.44 | 1.3 | 7.44 | -0.72 | 14.7 | 0.55 | 0.5 | 0.72
CCNC(=O)O[C@H]1CN[C@H](C#Cc2cc3ncnc(Nc4ccc(OCc5cccc(F)c5)c(Cl)c4)c3s2)C1 | 0.53 | 4.9 | 5.79 | 1.23 | 3.88 | 3.2 | 10.3 | 1.33 | 1.05 | 4.7
COc1cccc(-c2c[nH]c3c(N/N=C/c4ccncc4)ncnc23)c1 | 4.79 | 3.87 | 16.5 | 4.98 | 27.5 | 10 | 41.7 | 1.63 | 15.3 | 6.49
COc1ccc2[nH]c3c4[nH]c5ccc(OC)cc5c4c4c(c3c2c1)C(=O)NC4=O | 10.5 | 6.89 | 31 | 1.36 | 5 | 63.6 | 89 | 5.57 | 16 | 3.47
CS(=O)(=O)CCNCc1coc(-c2ccc3ncnc(Nc4ccc(OCc5ccccc5)cc4)c3c2)c1 | 3.66 | 4.07 | 6.39 | 3.15 | 4.19 | 4.53 | 7.58 | 1.22 | 2.21 | 1.72
CNC(=O)c1cc(-c2ccc(F)cc2)cc(-c2ccc(S(=O)(=O)N3CCCC3)cc2)c1N | 0.73 | 2.93 | 3.29 | 2.3 | 2.3 | 2.65 | 2.41 | 0.47 | 1.54 | 1.97
FC(F)(F)c1cccc(-c2nn3ncccc3c2-c2ccnc(Nc3ccc4c(c3)OCCO4)n2)c1 | -1.91 | 4.21 | 15.5 | 4.09 | 10.6 | 1.44 | 5.7 | 0.31 | 0.47 | 1.71
COc1ccc2c(-c3ccnc(Nc4cccc(OC(F)(F)F)c4)n3)cnn2n1 | -3.35 | 6.32 | 11.9 | 1.4 | 4.58 | 9.21 | 45 | 1.32 | 3.83 | 4.63

Compound | inhibition [1] [%] | inhibition [2] [%] | inhibition [3] [%] | inhibition [4] [%] | inhibition [5] [%] | inhibition [6] [%] | inhibition [7] [%] | inhibition [8] [%] | inhibition [9] [%] | inhibition [10] [%]
COc1ccc(-c2nn3ncccc3c2-c2ccnc(Nc3ccc4c(c3)OCCO4)n2)cc1 | -0.41 | 1.33 | 11.9 | 8.07 | 45.9 | 6.95 | 51.1 | -0.12 | 3.47 | 0.04
Fc1ccc(-c2cc(-c3c[nH]nc3-c3ccccn3)ccn2)cc1 | -0.94 | 3.71 | 3.67 | 2.32 | 2.49 | 3.71 | 17.8 | 2.51 | 1.26 | 2.16
Clc1ccc(-c2nn3ncccc3c2-c2ccnc(Nc3ccccc3)n2)cc1 | 2.04 | 2.78 | 15.2 | 3.84 | 18.5 | -6.06 | 11.2 | 0.77 | 4.09 | 3.46
CCn1cc(-c2ccnc3[nH]ccc23)c(-c2cccc(NC(=O)Nc3ccc(OCc4ccccc4)cc3)c2)n1 | -2.75 | -0.28 | 0.98 | -0.17 | 6.2 | 1.05 | 11.2 | -0.68 | 2.63 | -1.48
CNC(=O)c1cncc(/C=C/c2ccccc2Cl)c1 | 0.31 | 2.56 | 10.2 | -0.85 | 4.09 | 2.57 | 27.7 | 0.2 | 5.7 | -5.21
Fc1ccc(-c2nn3ncccc3c2-c2ccnc(Nc3ccc4c(c3)OCCO4)n2)cc1 | -3.1 | 11.3 | 45.3 | 6.26 | 23.4 | 8.48 | 30.4 | 1.35 | 13 | 2.82
NS(=O)(=O)c1ccc(Nc2ncc(-c3ccccc3)o2)cc1 | -1.05 | 4.68 | 7.4 | 2.1 | 2.98 | 4.37 | 18.5 | 1.26 | 3.09 | 5.28
CCc1nn2ncccc2c1-c1ccnc(NC2CC2)n1 | 2.4 | 3.41 | 4.89 | 4.14 | 6.65 | 1.41 | 5.48 | 1.22 | 2.89 | 0.51
Nc1ncc(-c2cccc(S(N)(=O)=O)c2)c2scc(-c3ccc(F)c(Cl)c3)c12 | -4.44 | 25.8 | 75.2 | 2.99 | 11.1 | 6.81 | 36 | 5.03 | 36.6 | 1.33
CCn1c(-c2nonc2N)nc2ccccc21 | 0.1 | 3.65 | 7.35 | 0.56 | -0.01 | 2.77 | 4.19 | 1.12 | 2.47 | 3.39
COc1cc2ncn(-c3cc(OCc4ccccc4C(F)(F)F)c(C(=O)N(C)C)s3)c2cc1OC | 1.81 | 0.84 | 2.14 | 1.94 | 3.94 | 8.67 | 48.7 | 0.68 | 7.7 | 1.49
Fc1ccc(-c2nn3ccccc3c2-c2ccncc2)cc1 | 0.32 | 1.22 | 2.64 | 3.2 | 4.76 | -0.64 | 0.91 | 0.16 | 0.87 | 2.3
Nc1nc(-c2cccc(Cl)c2)c(-c2ccc3ncccc3n2)s1 | -0.99 | 5.56 | 5.26 | 4.2 | 5.76 | 3.08 | 11.5 | 3.52 | 2.83 | 2.32
c1ccc(-c2nc3n(c2-c2ccc4c(c2)OCO4)CCC3)nc1 | 2.09 | 1.69 | 0.69 | -0.12 | 1.12 | 0.76 | 0.08 | 0.05 | 0.93 | 1.9
NC(=O)c1sc(-n2cnc3ccc(C(F)(F)F)cc32)cc1OCc1ccccc1Br | 0.09 | 2.5 | 2.78 | 2.27 | 3.55 | 1.47 | 9.04 | 0.36 | 0.65 | 4.01
CNC(=O)c1cccc(C#Cc2cncnc2Nc2ccc(OCc3cccc(F)c3)c(Cl)c2)c1 | 0.47 | 0.86 | 2.99 | -0.1 | 2.32 | -0.06 | 10.8 | -0.6 | 0.21 | -0.85
COC(=O)Nc1nc2ccc(Oc3ccc(NC(=O)Nc4cccc(Cl)c4)cc3)cc2[nH]1 | 0.56 | -0.16 | 1.83 | 17.1 | 44.7 | 2.25 | 7.76 | 0.12 | -0.32 | 15.6
